# From publication PMC7862700, “An all-to-all approach to the identification of sequence-specific readers for epigenetic DNA modifications on cytosine”
# Legend:
# Test in all cases: DAPPL (digital affinity profiling via proximity ligation, sequencing); 10 mM Tris-HCl pH 7.5, 50 mM NaCl, 1 mM DTT, 4% glycerol, room temperature, 30 min; GST-TFs on glutathione beads, 16-mer random dsDNA library, 0.1% formaldehyde crosslink after washing; high values mean tight binding
# Conditions in all cases: protein: recombinant; tags: N-terminal GST; dsDNA, one strand shown
# ELK1 = target: T1, ELK1 (Homo sapiens, UniProt P19419 1-428)
# T1 sequence: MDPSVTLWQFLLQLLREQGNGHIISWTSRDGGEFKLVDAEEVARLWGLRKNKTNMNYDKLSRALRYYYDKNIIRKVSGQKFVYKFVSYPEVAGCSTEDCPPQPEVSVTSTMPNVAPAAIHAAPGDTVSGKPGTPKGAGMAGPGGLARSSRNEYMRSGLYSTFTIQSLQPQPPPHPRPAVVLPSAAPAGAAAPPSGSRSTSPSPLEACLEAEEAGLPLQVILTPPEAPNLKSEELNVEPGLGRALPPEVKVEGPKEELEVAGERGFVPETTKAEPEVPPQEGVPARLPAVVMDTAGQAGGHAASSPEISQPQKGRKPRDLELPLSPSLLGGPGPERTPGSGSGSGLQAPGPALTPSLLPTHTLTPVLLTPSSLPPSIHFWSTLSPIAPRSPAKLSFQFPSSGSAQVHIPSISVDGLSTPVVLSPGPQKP
# Summary of the method: (§1)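 GST fusions of human transcription factors were expressed in yeast and captured with glutathione beads. Once given DNA barcodes and pooled alongside a tag-only sample, they were incubated for 30 min at room temperature with 200 nmole of a random double-stranded 16-mer DNA library in Tris/NaCl/DTT/glycerol buffer, then washed, crosslinked (0.1% formaldehyde), proximity-ligated, PCR-amplified and sequenced on an Illumina NextSeq500. The binding signal of each hexamer is its read frequency for a factor divided by its frequency for the tag-only sample.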
# GABPA = target: T2, GABPA (Homo sapiens, UniProt Q06546 1-454)
# T2 sequence: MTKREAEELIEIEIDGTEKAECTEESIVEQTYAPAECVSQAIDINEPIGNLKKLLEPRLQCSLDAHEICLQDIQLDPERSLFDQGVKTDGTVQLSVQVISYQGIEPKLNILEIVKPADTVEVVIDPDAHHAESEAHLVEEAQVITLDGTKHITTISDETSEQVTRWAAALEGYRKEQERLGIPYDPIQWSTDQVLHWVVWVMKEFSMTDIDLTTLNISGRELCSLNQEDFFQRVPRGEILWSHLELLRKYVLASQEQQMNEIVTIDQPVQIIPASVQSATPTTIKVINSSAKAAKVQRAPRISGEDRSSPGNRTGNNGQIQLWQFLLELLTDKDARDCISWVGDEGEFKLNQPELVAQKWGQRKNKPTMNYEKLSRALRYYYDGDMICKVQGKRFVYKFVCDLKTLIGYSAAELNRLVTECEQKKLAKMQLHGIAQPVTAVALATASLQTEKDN
# Summary of the method: as §1
# ERG = target: T3, ERG (Homo sapiens, UniProt P11308 1-479)
# T3 sequence: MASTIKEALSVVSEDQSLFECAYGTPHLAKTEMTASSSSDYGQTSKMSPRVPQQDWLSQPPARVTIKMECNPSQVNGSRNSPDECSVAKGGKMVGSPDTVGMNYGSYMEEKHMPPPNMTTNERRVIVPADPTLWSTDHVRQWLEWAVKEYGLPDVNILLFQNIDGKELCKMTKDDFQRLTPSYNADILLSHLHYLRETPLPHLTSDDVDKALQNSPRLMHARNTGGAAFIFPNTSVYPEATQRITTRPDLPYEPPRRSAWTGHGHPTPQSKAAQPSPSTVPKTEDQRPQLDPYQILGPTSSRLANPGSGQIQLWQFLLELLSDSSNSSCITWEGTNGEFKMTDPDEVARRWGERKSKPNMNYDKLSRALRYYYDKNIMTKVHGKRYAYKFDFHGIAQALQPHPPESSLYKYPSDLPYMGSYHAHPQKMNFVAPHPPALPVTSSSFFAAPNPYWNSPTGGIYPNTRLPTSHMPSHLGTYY
# Summary of the method: as §1
# ELF1 = ELF1 (Homo sapiens, UniProt P32519 1-619)
# Summary of the method: as §1
# SPIC = target: T4, SPIC (Homo sapiens, UniProt Q8N5J4 1-248)
# T4 sequence: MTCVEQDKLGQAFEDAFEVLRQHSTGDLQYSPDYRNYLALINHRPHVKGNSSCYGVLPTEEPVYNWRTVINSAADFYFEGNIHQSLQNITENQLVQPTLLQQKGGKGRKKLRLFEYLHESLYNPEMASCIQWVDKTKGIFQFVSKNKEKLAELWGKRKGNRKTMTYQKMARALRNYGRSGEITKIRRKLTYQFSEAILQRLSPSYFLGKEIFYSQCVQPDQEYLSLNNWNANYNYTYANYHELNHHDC
# Summary of the method: as §1
# ELF4 = ELF4 (Homo sapiens, UniProt Q99607 1-663)
# Summary of the method: as §1
# ELK4 = target: T5, ELK4 (Homo sapiens, UniProt P28324-2 1-405)
# T5 sequence: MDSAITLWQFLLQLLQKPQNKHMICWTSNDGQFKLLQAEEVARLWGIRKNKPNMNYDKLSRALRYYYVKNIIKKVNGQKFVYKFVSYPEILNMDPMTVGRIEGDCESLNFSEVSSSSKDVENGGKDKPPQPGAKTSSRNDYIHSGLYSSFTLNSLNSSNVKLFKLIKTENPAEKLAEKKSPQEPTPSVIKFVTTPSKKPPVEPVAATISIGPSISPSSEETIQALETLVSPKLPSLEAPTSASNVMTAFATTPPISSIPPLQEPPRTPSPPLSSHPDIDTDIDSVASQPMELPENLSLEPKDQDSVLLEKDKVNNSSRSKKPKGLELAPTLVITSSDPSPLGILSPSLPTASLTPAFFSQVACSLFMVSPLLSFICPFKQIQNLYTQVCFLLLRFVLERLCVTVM
# Summary of the method: as §1
# ELF3 = target: T6, ELF3 (Homo sapiens, UniProt P78545 1-371)
# T6 sequence: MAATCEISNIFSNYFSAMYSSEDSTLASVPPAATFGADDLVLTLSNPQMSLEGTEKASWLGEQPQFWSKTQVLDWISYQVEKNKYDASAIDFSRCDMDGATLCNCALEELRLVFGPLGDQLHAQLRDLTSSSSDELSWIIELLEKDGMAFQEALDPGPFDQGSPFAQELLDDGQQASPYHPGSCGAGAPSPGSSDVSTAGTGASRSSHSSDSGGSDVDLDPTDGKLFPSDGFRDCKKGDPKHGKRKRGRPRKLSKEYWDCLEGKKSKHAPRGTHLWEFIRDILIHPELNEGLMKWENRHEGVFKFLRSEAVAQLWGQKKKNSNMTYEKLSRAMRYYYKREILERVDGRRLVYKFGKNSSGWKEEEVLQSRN
# Summary of the method: as §1
# ERF = target: T7, ERF (Homo sapiens, UniProt P50548 1-548)
# T7 sequence: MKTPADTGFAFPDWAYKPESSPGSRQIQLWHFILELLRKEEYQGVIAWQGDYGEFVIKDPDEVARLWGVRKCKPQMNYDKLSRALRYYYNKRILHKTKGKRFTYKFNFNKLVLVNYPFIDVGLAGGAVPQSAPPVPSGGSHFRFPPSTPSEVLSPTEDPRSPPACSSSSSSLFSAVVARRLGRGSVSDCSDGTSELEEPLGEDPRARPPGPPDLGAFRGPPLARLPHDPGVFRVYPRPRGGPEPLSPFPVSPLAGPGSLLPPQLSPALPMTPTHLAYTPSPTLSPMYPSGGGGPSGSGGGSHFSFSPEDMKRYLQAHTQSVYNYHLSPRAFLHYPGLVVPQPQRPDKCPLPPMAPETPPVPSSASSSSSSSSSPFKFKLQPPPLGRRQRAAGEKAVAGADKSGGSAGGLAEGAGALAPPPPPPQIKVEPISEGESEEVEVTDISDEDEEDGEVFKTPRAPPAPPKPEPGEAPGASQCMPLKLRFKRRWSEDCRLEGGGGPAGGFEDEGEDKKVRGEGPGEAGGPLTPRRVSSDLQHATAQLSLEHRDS
# Summary of the method: as §1
# ETV3L = target: T8, ETV3L (Homo sapiens, UniProt Q6ZN32 1-361)
# T8 sequence: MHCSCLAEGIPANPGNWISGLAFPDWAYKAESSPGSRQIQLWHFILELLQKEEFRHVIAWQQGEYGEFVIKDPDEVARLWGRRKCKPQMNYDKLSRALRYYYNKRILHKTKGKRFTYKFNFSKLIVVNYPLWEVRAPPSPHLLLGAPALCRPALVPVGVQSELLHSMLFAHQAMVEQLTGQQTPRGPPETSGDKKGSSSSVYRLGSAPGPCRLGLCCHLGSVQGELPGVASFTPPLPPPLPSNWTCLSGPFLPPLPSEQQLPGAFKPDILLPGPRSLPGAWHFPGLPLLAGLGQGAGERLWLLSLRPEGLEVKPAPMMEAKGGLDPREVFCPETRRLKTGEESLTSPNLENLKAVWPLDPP
# Summary of the method: as §1
# ETS2 = target: T9, ETS2 (Homo sapiens, UniProt P15036 1-469)
# T9 sequence: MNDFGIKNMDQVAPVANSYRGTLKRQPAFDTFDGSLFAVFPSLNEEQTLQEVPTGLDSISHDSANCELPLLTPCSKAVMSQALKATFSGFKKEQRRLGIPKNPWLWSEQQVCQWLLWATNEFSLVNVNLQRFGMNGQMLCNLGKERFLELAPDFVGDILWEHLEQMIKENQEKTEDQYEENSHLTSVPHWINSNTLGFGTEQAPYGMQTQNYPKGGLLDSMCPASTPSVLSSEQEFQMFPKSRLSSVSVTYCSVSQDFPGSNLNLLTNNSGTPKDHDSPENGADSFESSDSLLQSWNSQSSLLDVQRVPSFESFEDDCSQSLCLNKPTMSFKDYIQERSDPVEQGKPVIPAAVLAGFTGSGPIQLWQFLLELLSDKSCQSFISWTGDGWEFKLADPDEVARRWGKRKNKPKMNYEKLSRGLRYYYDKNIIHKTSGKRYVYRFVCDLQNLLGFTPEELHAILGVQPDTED
# Summary of the method: as §1
# ETV3 = target: T10, ETV3 (Homo sapiens, UniProt P41162-2 1-143)
# T10 sequence: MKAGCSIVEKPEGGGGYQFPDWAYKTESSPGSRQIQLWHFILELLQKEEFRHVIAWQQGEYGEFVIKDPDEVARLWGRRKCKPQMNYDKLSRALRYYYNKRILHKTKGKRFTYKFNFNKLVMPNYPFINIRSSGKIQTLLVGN
# Summary of the method: as §1
# ETV6 = ETV6 (Homo sapiens, UniProt P41212 1-452)
# Summary of the method: as §1
# EHF = target: T11, EHF (Homo sapiens, UniProt Q9NZC4 1-300)
# T11 sequence: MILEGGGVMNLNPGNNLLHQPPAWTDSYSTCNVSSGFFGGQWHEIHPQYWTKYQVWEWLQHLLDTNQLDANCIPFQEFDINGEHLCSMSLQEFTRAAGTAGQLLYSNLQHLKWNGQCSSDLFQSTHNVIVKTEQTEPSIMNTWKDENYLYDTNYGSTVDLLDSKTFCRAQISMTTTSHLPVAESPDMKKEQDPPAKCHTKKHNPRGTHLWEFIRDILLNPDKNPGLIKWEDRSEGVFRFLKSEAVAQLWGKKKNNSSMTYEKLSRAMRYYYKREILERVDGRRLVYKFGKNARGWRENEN
# Summary of the method: as §1
# ETV7 = target: T12, ETV7 (Homo sapiens, UniProt Q9Y603 1-341)
# T12 sequence: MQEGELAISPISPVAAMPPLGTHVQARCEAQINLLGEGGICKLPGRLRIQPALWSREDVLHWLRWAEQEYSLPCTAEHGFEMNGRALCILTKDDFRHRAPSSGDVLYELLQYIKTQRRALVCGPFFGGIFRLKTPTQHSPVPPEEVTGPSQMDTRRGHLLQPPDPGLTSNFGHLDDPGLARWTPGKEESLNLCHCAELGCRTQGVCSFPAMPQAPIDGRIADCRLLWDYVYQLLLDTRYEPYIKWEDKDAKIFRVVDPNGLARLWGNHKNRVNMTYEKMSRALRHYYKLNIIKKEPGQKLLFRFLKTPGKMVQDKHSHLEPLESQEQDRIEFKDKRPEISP
# Summary of the method: as §1
# Sequence of ETV6 (P41212 whole entry): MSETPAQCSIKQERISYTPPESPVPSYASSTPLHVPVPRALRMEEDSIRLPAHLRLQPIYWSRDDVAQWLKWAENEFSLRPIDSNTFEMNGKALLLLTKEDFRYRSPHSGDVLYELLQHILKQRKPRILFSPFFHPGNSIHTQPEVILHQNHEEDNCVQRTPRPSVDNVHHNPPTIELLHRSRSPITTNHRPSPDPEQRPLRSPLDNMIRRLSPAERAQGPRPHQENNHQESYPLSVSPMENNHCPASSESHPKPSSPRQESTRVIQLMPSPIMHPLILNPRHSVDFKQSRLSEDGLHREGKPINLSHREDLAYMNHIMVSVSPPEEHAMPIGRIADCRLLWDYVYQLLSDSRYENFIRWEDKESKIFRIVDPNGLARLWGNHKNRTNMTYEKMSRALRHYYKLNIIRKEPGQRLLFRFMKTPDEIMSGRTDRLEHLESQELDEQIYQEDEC
# Sequence of ELF1 (P32519 whole entry): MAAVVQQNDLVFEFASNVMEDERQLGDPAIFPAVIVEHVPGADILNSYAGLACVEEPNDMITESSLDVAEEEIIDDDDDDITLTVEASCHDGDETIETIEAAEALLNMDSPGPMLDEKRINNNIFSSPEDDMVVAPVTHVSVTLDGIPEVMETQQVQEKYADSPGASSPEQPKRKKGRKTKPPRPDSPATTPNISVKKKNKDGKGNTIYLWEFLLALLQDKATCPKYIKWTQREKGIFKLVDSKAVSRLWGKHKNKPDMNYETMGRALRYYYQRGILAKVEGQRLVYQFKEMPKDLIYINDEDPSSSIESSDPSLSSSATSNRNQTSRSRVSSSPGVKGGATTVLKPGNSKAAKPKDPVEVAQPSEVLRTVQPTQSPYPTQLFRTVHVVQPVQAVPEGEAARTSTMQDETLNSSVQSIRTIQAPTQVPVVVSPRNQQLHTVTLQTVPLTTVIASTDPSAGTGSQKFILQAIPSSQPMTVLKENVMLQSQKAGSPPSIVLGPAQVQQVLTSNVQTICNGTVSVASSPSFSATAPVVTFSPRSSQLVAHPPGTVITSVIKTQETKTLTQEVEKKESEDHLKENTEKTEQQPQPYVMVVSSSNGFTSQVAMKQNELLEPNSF
# Sequence of ELF4 (Q99607 whole entry): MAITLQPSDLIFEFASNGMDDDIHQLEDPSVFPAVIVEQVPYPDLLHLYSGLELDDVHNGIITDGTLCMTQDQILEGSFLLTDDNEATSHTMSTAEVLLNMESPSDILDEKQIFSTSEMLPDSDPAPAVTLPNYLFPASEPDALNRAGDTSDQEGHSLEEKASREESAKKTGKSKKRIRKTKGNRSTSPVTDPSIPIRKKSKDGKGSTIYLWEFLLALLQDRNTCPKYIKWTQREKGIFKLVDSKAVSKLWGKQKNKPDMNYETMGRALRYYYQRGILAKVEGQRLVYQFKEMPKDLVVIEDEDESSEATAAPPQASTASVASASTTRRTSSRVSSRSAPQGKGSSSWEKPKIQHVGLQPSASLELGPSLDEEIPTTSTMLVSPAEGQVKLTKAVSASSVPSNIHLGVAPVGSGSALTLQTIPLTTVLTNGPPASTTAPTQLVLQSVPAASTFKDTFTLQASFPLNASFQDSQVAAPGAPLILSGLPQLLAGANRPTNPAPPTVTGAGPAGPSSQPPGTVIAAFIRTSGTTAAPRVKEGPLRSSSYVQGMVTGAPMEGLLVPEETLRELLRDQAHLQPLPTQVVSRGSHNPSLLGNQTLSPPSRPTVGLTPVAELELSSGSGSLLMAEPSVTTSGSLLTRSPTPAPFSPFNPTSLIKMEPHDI
Sequence,binding signal (ELK1),binding signal (GABPA),binding signal (ERG),binding signal (ELF1),binding signal (SPIC),binding signal (ELF4),binding signal (ELK4),binding signal (ELF3),binding signal (ERF),binding signal (ETV3L),binding signal (ETS2),binding signal (ETV3),binding signal (ETV6),binding signal (EHF),binding signal (ETV7)
GCCCGA,"1.01 fold enrichment (6-mer frequency, TF over GST control)","1.02 fold enrichment (6-mer frequency, TF over GST control)","1.01 fold enrichment (6-mer frequency, TF over GST control)","1.14 fold enrichment (6-mer frequency, TF over GST control)","1.11 fold enrichment (6-mer frequency, TF over GST control)","1.02 fold enrichment (6-mer frequency, TF over GST control)","1.1 fold enrichment (6-mer frequency, TF over GST control)","1.21 fold enrichment (6-mer frequency, TF over GST control)","1.05 fold enrichment (6-mer frequency, TF over GST control)","1.01 fold enrichment (6-mer frequency, TF over GST control)","1.08 fold enrichment (6-mer frequency, TF over GST control)","1.04 fold enrichment (6-mer frequency, TF over GST control)","1.07 fold enrichment (6-mer frequency, TF over GST control)",,
ACCTAG,,"1.14 fold enrichment (6-mer frequency, TF over GST control)",,"1.06 fold enrichment (6-mer frequency, TF over GST control)","1.01 fold enrichment (6-mer frequency, TF over GST control)","1.06 fold enrichment (6-mer frequency, TF over GST control)","1.08 fold enrichment (6-mer frequency, TF over GST control)","1.02 fold enrichment (6-mer frequency, TF over GST control)","1.06 fold enrichment (6-mer frequency, TF over GST control)","1.05 fold enrichment (6-mer frequency, TF over GST control)","1.06 fold enrichment (6-mer frequency, TF over GST control)",,"1.02 fold enrichment (6-mer frequency, TF over GST control)","1.04 fold enrichment (6-mer frequency, TF over GST control)","1.11 fold enrichment (6-mer frequency, TF over GST control)"
